Hit rate of the full screen: of about 360,000 compounds, about 16,000 (4.4%) were called active. Not shown: some 9% with an inconclusive outcome. The full list was thinned out, with actives kept by preference. Unmarked numbers belong to inactive results. Calls follow the shape of the dose curve; as a rule, active = well fitted inhibition curve with a large enough effect; inconclusive = small, poorly fitted or top-dose-only effect; inactive = no such curve, though single readings can be large or run the other way.
% is scaled to controls: 0 for no effect and ±100 for the full control effect; potency is read from the fitted curve at half-maximal effect.

Chain of Bromodomain adjacent to zinc finger domain protein 2B (Homo sapiens) (Q9UIF8 whole entry, looked up, the tested form may be a part): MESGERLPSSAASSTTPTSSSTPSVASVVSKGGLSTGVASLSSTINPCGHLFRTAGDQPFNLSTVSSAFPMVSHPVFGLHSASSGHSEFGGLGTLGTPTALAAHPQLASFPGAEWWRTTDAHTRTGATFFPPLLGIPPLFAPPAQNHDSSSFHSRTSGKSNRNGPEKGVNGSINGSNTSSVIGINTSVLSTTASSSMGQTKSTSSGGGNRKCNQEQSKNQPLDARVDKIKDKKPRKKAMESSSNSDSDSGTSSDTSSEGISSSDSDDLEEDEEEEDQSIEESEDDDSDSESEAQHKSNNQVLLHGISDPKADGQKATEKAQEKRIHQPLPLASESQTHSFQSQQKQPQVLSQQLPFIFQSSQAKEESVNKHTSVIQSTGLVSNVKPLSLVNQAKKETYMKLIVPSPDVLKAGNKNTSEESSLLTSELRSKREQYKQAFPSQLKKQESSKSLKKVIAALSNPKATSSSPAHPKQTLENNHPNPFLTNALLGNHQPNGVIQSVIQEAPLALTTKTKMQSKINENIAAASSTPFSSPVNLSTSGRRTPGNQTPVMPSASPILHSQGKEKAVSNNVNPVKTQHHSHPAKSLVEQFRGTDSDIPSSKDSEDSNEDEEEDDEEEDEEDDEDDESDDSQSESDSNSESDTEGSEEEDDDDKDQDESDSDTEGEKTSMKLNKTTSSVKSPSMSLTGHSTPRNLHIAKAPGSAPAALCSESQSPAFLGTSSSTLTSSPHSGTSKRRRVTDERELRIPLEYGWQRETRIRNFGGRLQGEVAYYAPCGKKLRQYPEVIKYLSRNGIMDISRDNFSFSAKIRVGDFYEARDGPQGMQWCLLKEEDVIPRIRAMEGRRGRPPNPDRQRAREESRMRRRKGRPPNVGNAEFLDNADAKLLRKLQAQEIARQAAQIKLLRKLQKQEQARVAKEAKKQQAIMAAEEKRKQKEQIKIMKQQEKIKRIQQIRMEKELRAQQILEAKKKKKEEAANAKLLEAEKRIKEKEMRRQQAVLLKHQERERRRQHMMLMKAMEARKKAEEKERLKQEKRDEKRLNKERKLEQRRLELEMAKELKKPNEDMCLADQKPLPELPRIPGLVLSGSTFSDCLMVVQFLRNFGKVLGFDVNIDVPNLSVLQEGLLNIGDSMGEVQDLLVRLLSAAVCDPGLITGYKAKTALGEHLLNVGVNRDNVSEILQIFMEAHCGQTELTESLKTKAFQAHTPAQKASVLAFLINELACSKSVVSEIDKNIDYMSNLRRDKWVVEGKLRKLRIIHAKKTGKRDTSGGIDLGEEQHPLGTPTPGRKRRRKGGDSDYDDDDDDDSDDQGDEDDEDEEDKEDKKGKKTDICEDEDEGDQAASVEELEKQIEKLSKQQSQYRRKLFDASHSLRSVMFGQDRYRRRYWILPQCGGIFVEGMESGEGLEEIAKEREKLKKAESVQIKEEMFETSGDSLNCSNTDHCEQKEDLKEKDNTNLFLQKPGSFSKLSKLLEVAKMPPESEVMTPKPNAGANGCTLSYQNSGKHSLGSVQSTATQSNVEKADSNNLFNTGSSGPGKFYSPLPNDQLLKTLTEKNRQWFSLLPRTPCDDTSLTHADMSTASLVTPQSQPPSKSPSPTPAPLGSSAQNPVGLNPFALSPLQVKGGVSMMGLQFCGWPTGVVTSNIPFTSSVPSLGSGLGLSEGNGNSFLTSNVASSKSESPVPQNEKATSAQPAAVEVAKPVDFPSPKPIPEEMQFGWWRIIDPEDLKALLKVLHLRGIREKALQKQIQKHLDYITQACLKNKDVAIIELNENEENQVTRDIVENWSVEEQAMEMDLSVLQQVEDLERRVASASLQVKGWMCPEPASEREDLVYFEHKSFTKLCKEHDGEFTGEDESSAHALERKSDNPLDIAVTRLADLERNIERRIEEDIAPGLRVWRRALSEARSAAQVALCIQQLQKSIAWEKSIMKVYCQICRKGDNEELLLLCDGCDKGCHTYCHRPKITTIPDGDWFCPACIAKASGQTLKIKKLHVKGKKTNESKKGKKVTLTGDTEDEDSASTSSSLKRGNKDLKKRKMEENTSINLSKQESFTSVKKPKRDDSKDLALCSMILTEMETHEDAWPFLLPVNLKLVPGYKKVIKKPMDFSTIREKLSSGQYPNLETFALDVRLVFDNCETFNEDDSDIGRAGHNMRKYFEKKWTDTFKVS

This experiment deals with Bromodomain adjacent to zinc finger domain protein 2B (Homo sapiens) (UniProt Q9UIF8). Put plainly: qHTS Assay for Inhibitors of BAZ2B. Also: nearly all actives have a fitted effect of over 60% in size. Particulars: AlphaScreen BAZ2B-H3K14Ac peptide displacement; series mostly up to 114 µM; activity change, negative = inhibition: at the top concentration. In a few lines:
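BAZ2B (50 nM) with biotin-H3(5-23)K14Ac peptide (50 nM) in PBS pH 7.4, 0.01% Tween-20, preformed 30 min, then compound 30 min at room temperature; top concentration 110uM. AlphaScreen streptavidin donor/nickel chelate acceptor beads (10 ug/mL final), 20 min dark, signal read.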
(In general: Quantitative high-throughput screening tests each substance at several concentrations.)
As to `CCn1c(CN2CCC(C)CC2)nc2cc(NC(=O)c3ccccc3[N+](=O)[O-])ccc21`, the “activity change, negative = inhibition” value was -27.8%.
As to `CC(=O)N1CCCc2cc(S(=O)(=O)N3CCC(C(=O)NCc4ccc(C)cc4)CC3)ccc21`, the “activity change, negative = inhibition” value is 2.46%.
Consider `COc1cc(/C=C2\C(=N)N3N=C(CC(=O)N4CCOCC4)SC3=NC2=O)cc(OC)c1OC`, for which the “activity change, negative = inhibition” value is -26.7%.
As for `CN(C)S(=O)(=O)c1ccc(C(=O)N(Cc2cccnc2)c2nc3c(F)cc(F)cc3s2)cc1`, the “activity change, negative = inhibition” value was 1.49%.
Turning to `O=C1CN(C(=O)Nc2ccccc2C(F)(F)F)C(c2ccccc2)c2c(sc3c2CCCC3)N1` (stereo not given), the “activity change, negative = inhibition” value is -2.91%.
Still for that read-out and setting: as for `Cc1ccn2c(=O)nc(SCC(=O)NCc3ccc(F)cc3)nc2c1`, the figure is 7.72%; as for `CCCCCn1c(=O)[nH]c2cc(C(=O)Nc3cc(C)cc(C)c3)ccc2c1=O`, 3.99%; as for `COc1ccc(N2C(=O)C(Cc3ccccc3)NC2=S)cc1` (stereo not given), -3.55%.
With `CCn1c(-c2cc(OC)ccc2OC)csc1=Nc1c(C)n(C)n(-c2ccccc2)c1=O`, the “activity change, negative = inhibition” value is -32.6%.
On to `COC(=O)Cc1ccc(NC(=S)NCc2ccco2)cc1`, for which the “activity change, negative = inhibition” value was -33%.
Still for that read-out and setting: the same measure for `Cc1ccccc1-c1nc(SCC(=O)N(C)c2ccccc2)c2c(=O)n(C)c(=O)n(C)c2n1`: 2.53%.
Regarding `Cc1ccc(-c2ccnc3[nH]n(-c4ccccc4)c(=O)c23)cc1`, the “activity change, negative = inhibition” value is -32.1%.
For `NC(=O)CSc1c[nH]c2ccccc12`, the “activity change, negative = inhibition” value was 7.21%.
For `CCCCN1C(=O)/C(=C2/Sc3ccc(Cl)cc3N2CC)SC1=S`, the “activity change, negative = inhibition” value was 8.39% [at 57.1 µM].
`COC(=O)c1ccc(NC(=O)CSc2n[nH]c(-c3ccccc3)n2)cc1`: the “activity change, negative = inhibition” value is 5.97%.
For the compound `CCOc1cc(/C=C(\C#N)c2nc(-c3cccs3)c(NC(C)=O)s2)ccc1O`, the “activity change, negative = inhibition” value is -3.53%.
Same read-out and setting: as for `CCOc1ccc(CNC(=O)C2CCCN(S(=O)(=O)N(CC)c3ccc(OCC)cc3)C2)cc1` (stereo not given), the figure is -10.5%.
With `Cc1ccc(-c2nn(-c3ccccc3)cc2/C=C/C(=O)Nc2cccc(S(N)(=O)=O)c2)cc1`, the “activity change, negative = inhibition” value was -24.1%.
In the case of `COc1cc(/C=C2/SC(=S)N(Cc3ccccc3)C2=O)cc(OC)c1O`, the Potency was 12.6 µM (active).
Still for that read-out and setting: as for `CN1/C(=C\C=C2\N=C(c3ccc(F)cc3)OC2=O)C(C)(C)c2ccccc21`, the figure is 50.1 µM (active).
As for `Cn1c(=O)c(C(=O)O)nn(-c2ccccc2)c1=O`, the “activity change, negative = inhibition” value was -1.4%.
Take `Cc1c(CCC(=O)N[C@@H](CC(C)C)C(=O)O)c(=O)oc2c(C)c3oc4c(c3cc12)CCCC4`: the “activity change, negative = inhibition” value was 2.36%.
Same read-out and setting: the same measure for `COc1cccc(NC(=O)C2C(c3ccccc3)C2(Cl)Cl)c1` (stereo not given): 3.62%.
As for `O=c1nc2s/c(=C\c3ccco3)c(=O)n2nc1Cc1ccccc1`, the Potency is 50.1 µM (active).
In the case of `Cc1cc(/C=N/NC(N)=O)c(C)n1C1CCCCC1`, the Potency is 50.1 µM (active).
As for `CN=c1scc(-c2cc(OC)ccc2OC)n1/N=C/c1c(C)[nH]c2ccccc12`, the Potency is 35.5 µM (active).
In the case of `Cc1ccc(C)c(Cn2c(CCCNC(=O)C3CCCCC3)nc3ccccc32)c1`, the “activity change, negative = inhibition” value was -25.4%.
Take `COc1ccc(OCc2ccc(-c3nc(C#N)c(N4CCN(c5ccccc5)CC4)o3)o2)cc1`: the “activity change, negative = inhibition” value was -28.8%.
As to `COc1cccc(N2CCN(S(=O)(=O)c3ccc4c(c3)CCCN4C(C)=O)CC2)c1`, the “activity change, negative = inhibition” value was -16.9%.
As to `CCCn1c(NCc2ccccc2F)nc2ccccc21`, the “activity change, negative = inhibition” value is -5.42%.
Regarding `CCOC(=O)N1CCc2c(sc3c2c(=O)n(-c2ccc(CC)cc2)c(=O)n3C)C1`, the “activity change, negative = inhibition” value is 2.66%.
The same measure, in the same setting: as for `Cc1ccc(C)c(N2CCN(S(=O)(=O)c3ccc4c(c3)C(C(C)C)C(=O)N4)CC2)c1` (stereo not given), the figure is -11.9% [at 57.1 µM]; as for `COc1ccc(Br)cc1CNC(=O)c1cc(=O)[nH]c2ccc(S(=O)(=O)N3CCCC3)cc12`, 0.679%.
Turning to `CC(C)(C)C1C/C(=C/c2ccco2)C(=O)/C(=C/c2ccco2)C1` (stereo not given), the Potency was 25.1 µM (active).
For `CCCNc1ncnc2c1c(-c1ccccc1)cn2-c1ccc(OCC)cc1`, the “activity change, negative = inhibition” value was -26.2%.
For `Cc1ccc2nc(N(CCN(C)C)C(=O)C3=COCCO3)sc2c1`, the “activity change, negative = inhibition” value was -2.02%.
On to `CCn1nc(C(=O)Nc2ccc(N3CCOCC3)cc2)c2ccccc2c1=O`, for which the “activity change, negative = inhibition” value is -3.8%.
Regarding `Cc1ccc2oc3c(c(=O)c2c1)C(c1ccc([N+](=O)[O-])cc1)N(CCCN1CCOCC1)C3=O` (stereo not given), the “activity change, negative = inhibition” value was -0.558%.
Still for that read-out and setting: the same measure for `CCc1nn(CC(=O)N2CCN(c3ccc(Cl)cc3)CC2)c(=O)c2cc3occc3n12`: -29.9%.
For the compound `OC(C#CCN1CCOCC1)(c1ccccc1)C1CCCCC1` (stereo not given), the activity change, negative = inhibition was -5.69% [at 57.1 µM].
Take `CCC(=O)N1CCc2cc(Br)cc(S(=O)(=O)CCC(=O)NCCc3ccc(OC)c(OC)c3)c21`: the “activity change, negative = inhibition” value was 27%.
Same read-out and setting: as for `COc1ccc(-c2nn(-c3ccccc3)cc2/C=C\C(=O)N2CCOCC2)cc1[N+](=O)[O-]`, the figure is 3.98%; as for `COc1ccc(N2CCN(C(=O)C3CCN(C(=O)c4ccccc4Cl)CC3)CC2)cc1`, 1.59%.
In the case of `Cc1ccc(Nc2nnc(-c3ccc(C)c(S(=O)(=O)N4CCCCC4)c3)c3ccccc23)cc1`, the “activity change, negative = inhibition” value was 8.32%.
With `COC(=O)C(=Nc1ccccc1)/C(C(=O)C(=O)N(C)c1ccccc1)=C(\O)c1ccc(Cl)cc1`, the Potency was 50.1 µM (active).
Turning to `COCCCNCC(=O)Nc1sc(C)c(C)c1C(=O)OC`, the Potency was 50.1 µM (active).
As for `C#CCOCCOCCOCCNc1nc(N2CCN(C(=O)C(Cc3ccc(O)cc3)n3cc(C(N)CC(C)C)nn3)CC2)nc(N2CCN(C(=O)C(Cc3ccc(O)cc3)n3cc(C(N)C(C)CC)nn3)CC2)n1` (stereo not given), the Potency is 56.2 µM (active).
For the compound `O=C(Cc1ccc(Cl)cc1)NCC(c1cccs1)S(=O)(=O)c1ccc(Cl)cc1` (stereo not given), the “activity change, negative = inhibition” value is 9.96%.
For `COc1ccc(N2CCN(S(=O)(=O)CCNC(=O)C(c3ccccc3)c3ccccc3)CC2)cc1`, the “activity change, negative = inhibition” value was 1.98%.
Take `Cc1[nH]c2ccccc2c1C(c1ccccc1)c1cccs1` (stereo not given): the Potency entry is “inactive”.
On to `Cc1ccc(-c2nn3c(=O)cc(CN4CCN(S(=O)(=O)c5ccc(Cl)cc5)CC4)nc3s2)cc1`, for which the “activity change, negative = inhibition” value was -2.85%.
Turning to `O=c1cc(Cn2nnc(-c3ccc(Cl)cc3)n2)nc2sccn12`, the “activity change, negative = inhibition” value is 13.1%.
On the same count and under the same terms, as for `CCc1ccc(N2C(=O)CN(S(=O)(=O)CC)CC2(C)C(=O)NC2CCCCC2)cc1` (stereo not given), the figure is 3.92%; as for `Cc1cccc(OCCCC(=O)Nc2sc3c(c2C(N)=O)CCC(C)C3)c1` (stereo not given), -8.35%.
On to `COc1ccccc1C(=O)NCCn1cc(SCc2ccccc2Cl)c2ccccc21`, for which the “activity change, negative = inhibition” value is -19.3%.
With `COc1ccccc1N1CCN(Cc2ccc(OC)c3ccccc23)CC1`, the Potency is 28.2 µM (active).
Turning to `COc1ccc(Nc2ncc(F)c(N3CCOCC3)n2)cc1`, the “activity change, negative = inhibition” value was -27%.
Regarding `CCN(C(=O)Cn1cc(S(=O)(=O)N2CCN(c3ccccc3F)CC2)c2ccccc2c1=O)c1ccc(C)c(C)c1`, the “activity change, negative = inhibition” value is -12.9%.
Regarding `COc1ccc(-c2nnc(SCC(=O)Nc3ccc(C(C)C)cc3)nc2-c2ccc(OC)c(OC)c2)cc1OC`, the “activity change, negative = inhibition” value is -2.33%.
On to `Cc1cccc(-n2c(N)c(C(=O)N3CCN(C)CC3)sc2=S)c1`, for which the “activity change, negative = inhibition” value is -8.65%.
For `COc1ccc(N2CCN(C(=O)c3ccc(N4CCCCS4(=O)=O)cc3)CC2)cc1`, the Potency is 50.1 µM (active).
As to `Cc1cc(C)cc(NC(=S)NCCc2c[nH]c3ccccc23)c1`, the Potency is 28.2 µM (active).
`CC1=CC(C)(C)N(C(=O)CSc2nnc(-c3ccccc3)o2)c2ccc(C)cc21`: the “activity change, negative = inhibition” value is -12.4%.
With `COC(=O)c1sccc1S(=O)(=O)N(CC(=O)Nc1ccc(C)c(F)c1)c1ccc(C)c(C)c1`, the “activity change, negative = inhibition” value was -8.1%.
`COc1cc(CN(CC2CCCO2)C(=O)c2ccccc2F)cc(OC)c1OC` (stereo not given): the “activity change, negative = inhibition” value is -0.58%.

Source of the values: PubChem BioAssay AID504333 (National Center for Advancing Translational Sciences (NCATS), 2011).
